According to PubChem BioAssay AID485346 (Sanford-Burnham Center for Chemical Genomics, 2010):
Hit rate of the full screen: of about 330,000 compounds, about 10,000 (3%) were called active. For the sample, actives were picked, then their nearest neighbours and some compounds at random. Values without a mark were called inactive.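 The calls were made as follows: active = inhibition of at least 50% at 8 µM in the primary screen; inactive = the rest.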

The molecules below were run against Protein Mdm4 (Homo sapiens) + E3 ubiquitin-protein ligase Mdm2 (Homo sapiens) (UniProt O15151+Q00987) (assay: disruptors of Mdm2/MdmX RING complex – cell-based, luminescence, split luciferase, SaOS-2, uHTS, primary screen (AID 485346)). Details: SaOS-2 split-luciferase Mdm2/MdmX complementation, at 8 µM, active compounds read high.
Sequence of Protein Mdm4 (Homo sapiens) + E3 ubiquitin-protein ligase Mdm2 (Homo sapiens) (O15151 whole entry, looked up): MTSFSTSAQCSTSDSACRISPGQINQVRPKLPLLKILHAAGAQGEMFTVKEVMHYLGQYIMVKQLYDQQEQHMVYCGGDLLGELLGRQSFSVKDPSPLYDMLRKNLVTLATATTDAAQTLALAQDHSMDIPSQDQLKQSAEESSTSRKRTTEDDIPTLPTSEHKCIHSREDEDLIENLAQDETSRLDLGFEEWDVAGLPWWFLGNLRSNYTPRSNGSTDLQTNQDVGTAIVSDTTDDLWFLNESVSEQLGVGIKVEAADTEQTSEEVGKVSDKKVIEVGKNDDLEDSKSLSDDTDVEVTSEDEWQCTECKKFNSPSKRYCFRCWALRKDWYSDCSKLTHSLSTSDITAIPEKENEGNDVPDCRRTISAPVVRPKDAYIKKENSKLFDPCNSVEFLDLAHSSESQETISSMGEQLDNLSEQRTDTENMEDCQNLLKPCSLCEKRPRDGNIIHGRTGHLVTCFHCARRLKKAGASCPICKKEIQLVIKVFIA
Sequence of Protein Mdm4 (Homo sapiens) + E3 ubiquitin-protein ligase Mdm2 (Homo sapiens) (Q00987 whole entry, looked up): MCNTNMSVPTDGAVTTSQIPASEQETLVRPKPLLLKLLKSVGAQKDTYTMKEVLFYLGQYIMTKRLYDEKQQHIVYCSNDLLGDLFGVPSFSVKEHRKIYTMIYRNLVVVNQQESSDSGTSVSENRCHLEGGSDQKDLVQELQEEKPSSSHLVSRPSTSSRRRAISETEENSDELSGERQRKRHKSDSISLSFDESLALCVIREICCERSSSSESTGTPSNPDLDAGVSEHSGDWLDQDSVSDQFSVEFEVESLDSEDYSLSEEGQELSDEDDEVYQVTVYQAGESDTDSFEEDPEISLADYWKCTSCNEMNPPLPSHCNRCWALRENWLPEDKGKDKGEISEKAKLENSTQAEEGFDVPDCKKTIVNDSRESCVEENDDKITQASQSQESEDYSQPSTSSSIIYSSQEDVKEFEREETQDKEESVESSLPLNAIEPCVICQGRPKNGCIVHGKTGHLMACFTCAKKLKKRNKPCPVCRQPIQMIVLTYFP

SMILES | inhibition
Cc1ccc(Cn2nnnc2CN2CCC(n3nnc4ccccc43)CC2)cc1 | 26.2%
CCOP(=O)(OCC)C(NC(=O)c1ccc(C)cc1)C(Cl)(Cl)Cl (stereo not given) | -8.99%
O=Cc1cn(Cc2ccc(F)cc2Cl)c2ccccc12 | 50.9% (active)
COC(=O)C1=C(c2ccc(F)cc2OCc2ccccc2)C[C@@H]2CC[C@H]1N2C(=O)NCc1ccc2[nH]ccc2c1 | 52.5% (active)
O=C(NC(c1ccc(Cl)cc1)P(=O)(Oc1ccccc1)Oc1ccccc1)OCc1ccccc1 (stereo not given) | 18.9%
CCCCCCCCCCCCn1ccc(=N)cc1 | 97.2% (active)
CN(C)C(=O)Oc1cc(=O)n2c3c(cccc13)CCC2 | 19.2%
c1ccc(C2NCc3ccccc3-n3cccc32)cc1 (stereo not given) | 19.8%
COc1ccc2[nH]c3c(c2c1)CCN[C@H]3C | 9.11%
COc1ccc(CCn2c(O)c(C=NCCCn3ccnc3)c(=O)[nH]c2=O)cc1OC | -17.9%
OC1/C(=C/c2ccc(C(F)(F)F)cc2)N2CCC1CC2 (stereo not given) | 17.5%
COc1cccc(N2C(=O)NC(=O)/C(=C\c3ccc([N+](=O)[O-])s3)C2=O)c1 | 7.01%
CC(=O)c1ccc(OC(NC(=O)Cc2ccccc2)C(Cl)(Cl)Cl)cc1 (stereo not given) | 6.38%
CC(=NCc1ccc2c(c1)OCO2)c1c(O)[nH]c(=O)[nH]c1=O | -16%
CCCCC(=O)N/N=C/c1c(O)n(CCC2=CCCCC2)c(=O)[nH]c1=O | 50.4% (active)
O=C(c1cc2nc(-c3ccccc3)cc(-c3ccccc3)n2n1)N1CCC2(CC1)OCCO2 | 55.7% (active)
CC(Cc1ccccc1)NCCC(c1ccccc1)c1ccccc1 (stereo not given) | 63% (active)
c1ccc(CCNC2CCCCCC2)cc1 | 24.6%
COC(=O)N(c1ccc(OC)cc1)P1(=S)OCCC(C)O1 (stereo not given) | 7.17%
COC(=O)C1=C(c2cccc(OCc3ccccc3)c2)C[C@@H]2CC[C@H]1N2C(=O)NNCc1ccccc1 | 29.6%
O=c1c2ccccc2nc(/C=C/c2ccc(F)cc2)n1-c1ccccc1O | 60.9% (active)
CN1CCN(/N=C/c2c[nH]c3ccccc23)CC1 | -22.1%
Cc1cccc(-n2c(O)c(C=NC34CN5CN(CN(C5)C3)C4)c(=O)[nH]c2=O)c1 | -8.36%

SMILES | inhibition
COc1ccc(CCn2c(O)c(C=NC3CC3)c(=O)[nH]c2=O)cc1OC | 24.7%
COc1ccccc1N=C1SCCCN1C | -4.32%
CC(=O)N(C1=NCCCS1)c1ccccc1F | 14.4%
CC(C)c1c(CN(C)C(C)Cc2ccccc2)n(C)n(-c2ccccc2)c1=O (stereo not given) | -0.74%
CC(=C1C(=O)c2ccccc2C1=O)N1CCN(CCN=Cc2c(O)n(C)c(=O)n(C)c2=O)CC1 | -1.58%
Cc1nc2ccccc2c(=O)n1-c1ccc(Cl)cc1Cl | -13.3%
Cc1cc2ccccn2c1C(C[N+](=O)[O-])c1c(F)cccc1Cl (stereo not given) | 97.4% (active)
CCCCCn1c(=O)c(C(=O)NCc2ccccc2)c(O)c2ccccc21 | 62.6% (active)
CNCC(O)c1cc(F)c(OCc2ccccc2)c(OCc2ccccc2)c1F (stereo not given) | 86.6% (active)
COc1ccc(C2N3CC(C)(C)CN23)cc1 (stereo not given) | 4.71%
COC(=O)C1=C(c2ccc(F)cc2OCc2ccccc2)C[C@@H]2CC[C@H]1N2C(=O)NCc1ccc(Cl)cc1 | 55.7% (active)
Cc1cc(N2C(=O)C3CCCN3C2c2ccc(Cl)c(Cl)c2)no1 (stereo not given) | -4.12%
O=C1NC(=O)C(CCc2ccccn2)(Cc2cccc(Cl)c2Cl)C(=O)N1c1ccc(Br)cc1 (stereo not given) | 17.3%
N#CC1=C(N)Oc2c(c(=O)oc3ccccc23)C1c1ccccc1OC(=O)c1cccs1 (stereo not given) | 62.3% (active)
O=C1NC(=O)N(Cc2ccco2)C(=O)/C1=C\c1ccc(-c2ccc(F)cc2)o1 | -9.82%
CNC(=S)N/N=C1\C2CN3CCN(C2)CC1(c1ccccc1)C3 | -27.4%
CC(=O)NC(=O)NC(C)Cc1ccccc1 (stereo not given) | 15.7%
O=C1NC(=O)C(C/C=C/c2ccccc2)C(=O)N1 | -4.93%
CC(C)n1c(=O)c(C=Nc2ccc(Br)cc2)c(O)n(Cc2ccco2)c1=O | -33.1%
C/C(=N/O)c1ccc2ccc3ccccc3c2c1 | -52.9%
CC(=O)N1CN2CN(C(C)=O)CC(C(=O)c3ccc(Br)cc3)(C2)C1 | 26.2%
CN(C)CCN(CC1CCCN(Cc2ccccc2F)C1)C(=O)Cc1ccc(F)c(F)c1 (stereo not given) | 15.4%
Cc1ccc(C)c(NC2=NCCCS2)c1 | 11.6%

SMILES | inhibition
CC1(C)Cc2c(C#N)c(N3CCNCC3)nc(-c3ccco3)c2CS1 | 62% (active)
O=C1C2(Cl)C3(Cl)C4(Cl)C(Cl)(Cl)C5(Cl)C3(Cl)C1(Cl)C5(Cl)C24Cl (stereo not given) | 99.3% (active)
CCCCCn1c(=O)c(C(=O)NCc2ccccn2)c(O)c2ccccc21 | 13.9%
Cc1cccc2c(CCN)c[nH]c12 | 13.4%
COC(=O)C1=C(c2ccc(F)cc2OCc2ccccc2)C[C@@H]2CC[C@H]1N2C(=O)NCc1ccc(OC)c(OC)c1 | 14.8%
COC(=O)C1=C(c2ccccc2OCc2ccccc2)C[C@@H]2CC[C@H]1N2C(=O)NCc1ccc(OC)cc1 | 12.6%
CCCCC(=O)N/N=C/c1c(O)n(CC)c(=S)n(CC)c1=O | 10.6%
CCOP(=O)(OCC)C(NC(=O)c1ccc(OC)cc1)C(Cl)(Cl)Cl (stereo not given) | 16.4%
CCCCC(=O)N/N=C/c1c(O)n(-c2ccccc2)c(=O)[nH]c1=O | 10.7%
COC(=O)[C@@H]1C(OC(=O)c2ccccc2)CC2CCC1N2C (stereo not given in full) | 5.75%
COc1cc(-n2c(=S)[nH]c3ccc(C)cc3c2=O)c(Cl)cc1Cl | 40.1%
O=c1c2ccccc2nc(/C=C/c2ccco2)n1-c1ccccc1O | -1.65%
Cc1ccc(-c2cc(C(=O)N3CCC4(CC3)OCCO4)no2)cc1 | -32.3%
O=C(O)c1ccccc1NC(=O)C1C2CCC(O2)C1C(=O)O (stereo not given) | 40.4%
CCCn1c(C(=O)c2ccccc2OC)nc2ccccc21 | 10.6%
C[C@]12CC[C@H](O)C[C@H]1CC[C@@H]1C2CC[C@]2(C)[C@@H](C3=CC(=O)OC3)[C@@H](O)C[C@]12O (stereo not given in full) | 45.4%
CNC(=O)O/N=C(\N)Cc1csc2ccc(Cl)cc12 | 97.6% (active)
O=C(O)COc1ccccc1/C=C1\C(=O)NC(=O)N(CCC2=CCCCC2)C1=O | 2.61%
O=C(Nc1cccc2ccccc12)N1CCC2(CC1)OCCO2 | -30%
O=C(c1cc(-c2ccncc2)nc2ccccc12)N1CCC2(CC1)OCCO2 | -28.6%
CCOc1ccc(C2SCC(=O)Nc3c2c(C)nn3C2CCOC(C)(C)C2)cc1 (stereo not given) | 3.37%
CC[N+]1(C)CCCC(OC(=O)C(O)(c2ccccc2)c2ccccc2)C1 (stereo not given) | 12.9%
c1ccc2sc(C3CCCNC3)nc2c1 (stereo not given) | -26.6%

SMILES | inhibition
NCCc1ccc(S(=O)(=O)F)cc1 | 5.92%
Cc1cc(=O)oc2c(C)c(OCC(=O)N3CCN(Cc4ccc5c(c4)OCO5)CC3)ccc12 | 1.14%
O=c1[nH]c(=O)n(-c2ccccc2)c(O)c1C=NC12CN3CN(CN(C3)C1)C2 | -21.9%
CNC(=O)O/N=C(\N)Cc1csc2ccccc12 | 78.8% (active)
COC(=O)C1=C(c2ccc(-c3ccccc3)c(F)c2)C[C@@H]2CC[C@H]1N2C(=O)NCc1ccc(F)cc1 | 21.7%
CCNc1nc2[nH]c(=O)c3c(c2s1)OC(N)=C(C#N)C3c1cccs1 (stereo not given) | 17.9%
CCC(=O)c1ccc(OCC(=O)N2CCN(CC(=O)Nc3ccc(C)cc3)CC2)cc1 | 30%
CCOP(=O)(OCC)C(O)c1ccc(OC)cc1OC (stereo not given) | 19.2%
CCCCn1c(=O)c(C(=O)Nc2ccccc2Cl)c(O)c2ccccc21 | 37.6%
COC1=CC=C2[C@H]3Cc4ccc(OC)c5c4[C@@]2(CCN3C)C1O5 (stereo not given in full) | 11%
CN(C)c1nc(N(C)C)nc(N(C#N)CCCl)n1 | 28.9%
CC[C@H]1CC2CN3CCc4c([nH]c5ccccc45)C(C(=O)OC)(C2)C13 (stereo not given in full) | 33.7%
c1cc2c(cc1C1OCC3C(c4ccc5c(c4)OCO5)OCC13)OCO2 (stereo not given) | 1.17%
CC(C(=O)Nc1ccc(Cl)cc1Cl)N1CC=C(c2ccccc2)CC1 (stereo not given) | -0.882%
COC(=O)C1=C(c2ccc(F)cc2OCc2ccccc2)C[C@@H]2CC[C@H]1N2C(=O)NCc1ccc(C(C)(C)C)cc1 | 48.4%
CCOc1ccc(-c2cc(C)[n+](CCN(CC)CC)c(-c3ccc(OCC)cc3)c2)cc1 | 90.7% (active)
CC(Cc1ccccc1)NC=O (stereo not given) | 12.4%
Cn1c(C(=O)N2CCC(C(=O)N3CCC4(CC3)OCCO4)CC2)cc2sccc21 | -1.94%
O=C1NC(=O)N(CCc2ccc(F)cc2)C(=O)/C1=C/C=C/c1ccccc1 | 99.4% (active)
CC12CN3CC(C)(CN(C1)C3c1cccs1)C2 (stereo not given) | -26.1%
CN1CCC(N(C)Cc2cccnc2)CC1 | -0.974%
